Data on one compound can be found in PubChem BioAssay AID2284386 (EPA ToxCast).

Activity calls are given as the source filed them. The calls were made as follows: active = hit-call score of the fitted dose curve at least 0.9, where 1 is the maximum; inactive = score below 0.9.

The target in the test is Peroxisome proliferator-activated receptor gamma (Homo sapiens) (UniProt P37231). Description: ERF_FR_NR_COA_hPPARG: Eurofins (ERF) Nuclear Receptor (NR) Functional Coactivator Assay for human Peroxisome Proliferator-activated Receptor gamma (PPARg) Agonism, conducted at France lab site. On the procedure:
ERF_FR_NR_COA_hPPARG is a biochemical, single-readout assay that uses extracted gene-proteins in a cell-free assay. Measurements were taken 2 hours after chemical dosing in a 384-well plate. See PPARgamma Human NHR Functional Agonist Coactivator Assay, Cerep.ERF_FR_NR_COA_hPPARG is an assay component calculated from the ERF_FR_NR_COA_hPPARG assay. It is designed to measure FRET using a type of binding reporter as detected by fluorescence intensity of Rosiglitazone with fluorimetry technology.Data from the assay component ERF_FR_NR_COA_hPPARG was analyzed at the assay endpoint, ERF_FR_NR_COA_hPPARG, in the positive analysis fitting direction relative to DMSO as the negative control and baseline of activity. Using a type of binding reporter, gain-of-signal activity can be used to understand changes in binding as they relate to gene PPARG. […]
Test compound and/or vehicle is incubated with the 2 nM receptors and coactivator peptide for 180 minutes at room temperature. Determination of the amount of complex formed is read spectrofluorimetrically (excitation: 337 nm, emission: 520/490 nm). Test compound-induced increase fluorescence by 50 percent or more (>/=50%) relative to 1 uM GW1929 response indicates possible PPARgamma receptor agonist activity. […]

Chain of Peroxisome proliferator-activated receptor gamma (Homo sapiens) (P37231 whole entry, looked up): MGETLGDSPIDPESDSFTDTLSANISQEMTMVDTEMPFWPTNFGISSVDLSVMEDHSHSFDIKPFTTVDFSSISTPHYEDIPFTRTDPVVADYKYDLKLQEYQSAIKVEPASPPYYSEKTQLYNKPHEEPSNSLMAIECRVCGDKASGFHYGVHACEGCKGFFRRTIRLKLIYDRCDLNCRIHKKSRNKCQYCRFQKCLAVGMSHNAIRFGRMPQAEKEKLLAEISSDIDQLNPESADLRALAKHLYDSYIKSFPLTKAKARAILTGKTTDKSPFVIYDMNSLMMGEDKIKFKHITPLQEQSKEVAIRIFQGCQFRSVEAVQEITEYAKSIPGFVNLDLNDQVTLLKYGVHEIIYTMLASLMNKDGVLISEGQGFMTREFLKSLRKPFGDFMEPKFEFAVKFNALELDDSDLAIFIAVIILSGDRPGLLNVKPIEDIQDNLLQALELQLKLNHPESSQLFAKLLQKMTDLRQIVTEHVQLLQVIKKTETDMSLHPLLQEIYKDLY

On to `O=S(=O)(O)C(F)(F)C(F)(F)C(F)(F)C(F)(F)C(F)(F)C(F)(F)C(F)(F)C(F)(F)F`, for which the compound was called inactive.
